In the supplement of paper PMC7411640:
Where a name gives a salt, the structure may show the parent alone.

Tested on: MDA-MB-468
Experiment: phospho-S6 immunofluorescence (DAPI-normalised), per-plate z-score; higher = higher phospho-S6 signal (less pathway suppression)
Details: 24 h
Procedure: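 GPCR-targeted compound library (MedChemExpress HY-L006) tested on MDA-MB-468 PTEN-null TNBC cells in 384-well plates at 0.1, 1 or 10 uM, combined with vehicle, GDC0941 450 nM or lapatinib 1 uM, for 24 h. Phospho-S6 (S240/244) immunofluorescence normalised to DAPI and expressed as a per-plate z-score; values are the mean of biological triplicates.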

| Compound | phospho-S6 immunofluorescence (z-score) (co-treatment: GDC0941 450 nM) | phospho-S6 immunofluorescence (z-score) (co-treatment: lapatinib 1 uM) | phospho-S6 immunofluorescence (z-score) (co-treatment: vehicle) |
| --- | --- | --- | --- |
| Nc1nc(-c2nn(Cc3ccccc3F)c3ncccc23)ncc1C1CC1 (compound 10 µM) | 1.07 | 2.78 | -0.52 |
| C[C@@H]1C[C@H]2[C@@H]3CCC4=CC(=O)C=C[C@]4(C)[C@@]3(Cl)[C@@H](O)C[C@]2(C)[C@@]1(OC(=O)c1ccco1)C(=O)CCl [Mometasone furoate] (compound 10 µM) | -0.46 | 0.3 | -1.92 |
| C[C@@H](O[C@H]1OCCN(Cc2nn(P(=O)(O)O)c(=O)[nH]2)[C@H]1c1ccc(F)cc1)c1cc(C(F)(F)F)cc(C(F)(F)F)c1 [Fosaprepitant (dimeglumine)] (compound 10 µM) | -2.28 | -0.65 | 0.39 |
| CNCCc1ccccn1 [Betahistine (dihydrochloride)] (compound 10 µM) | -1.02 | 0.1 | -0.72 |
| O=C(CCCN1CC=C(n2c(=O)[nH]c3ccccc32)CC1)c1ccc(F)cc1 [Droperidol] (compound 10 µM) | -0.18 | 0.16 | 0.18 |
| CN1CCC(=C2c3ccccc3C=Cc3ccccc32)CC1 [Cyproheptadine (hydrochloride sesquihydrate)] (compound 10 µM) | 0.49 | -0.96 | -0.87 |
| O=C(c1ccc(F)cc1)C1CCN(CCn2c(=O)[nH]c3ccccc3c2=O)CC1 [Ketanserin] (compound 10 µM) | -0.64 | -0.02 | -0.85 |
| Cc1ccc(OCC(O)C(C)NC(C)C)c2c1CCC2 (stereo not given) [ICI 118,551 (hydrochloride)] (compound 10 µM) | 1.2 | -1.56 | 0.46 |
| CC1(C)O[C@@H]2C[C@H]3[C@@H]4CCC5=CC(=O)C=C[C@]5(C)[C@H]4[C@@H](O)C[C@]3(C)[C@]2(C(=O)CO)O1 [Desonide] (compound 10 µM) | -0.1 | 0.54 | 1.16 |
| O=C(CN1C(=O)C2(CCCC2)NC[C@H]1c1cc(F)cc(F)c1)Nc1ccc2c(c1)C[C@@]1(C2)C(=O)Nc2ncccc21 [MK-3207 (Hydrochloride)] (compound 10 µM) | -0.51 | -0.06 | -0.48 |
| CN1CCC(=C2c3ccccc3C=Cc3ccccc32)CC1 [Cyproheptadine (hydrochloride)] (compound 10 µM) | -0.64 | -1.26 | 0.16 |
| OCCOCCN1CCN(C(c2ccccc2)c2ccccc2)CC1 [Decloxizine (dihydrochloride)] (compound 10 µM) | 0.55 | -0.6 | -0.19 |
| O=C(O[C@@H]1C[C@@H]2C[C@H]3C[C@H](C1)N2CC3=O)c1c[nH]c2ccccc12 [Dolasetron (Mesylate hydrate)] (compound 10 µM) | 0.52 | -0.24 | 0.62 |
| CC[N+](CC)(CC)CCOc1cccc(OCC[N+](CC)(CC)CC)c1OCC[N+](CC)(CC)CC [Gallamine Triethiodide] (compound 10 µM) | 0.5 | -0.13 | 0.47 |
| CC(C)(N)C(=O)N[C@H](COCc1ccccc1)C(=O)N1CCC2(CC1)CN(S(C)(=O)=O)c1ccccc12 [Ibutamoren (Mesylate)] (compound 10 µM) | -2.77 | -7.75 | -5.38 |
| CCCCCNC(=N)N/N=C/c1c[nH]c2ccc(OC)cc12 [Tegaserod (maleate)] (compound 10 µM) | -6 | -12.1 | -10.3 |
| CNC(=O)c1cnn(-c2nc(N)c3ncn([C@@H]4O[C@H](CO)[C@@H](O)[C@H]4O)c3n2)c1 [Regadenoson] (compound 10 µM) | 1.19 | 1.71 | 0.29 |
| Cn1c(SCC(=O)N2CCC[C@H]2C(=O)Nc2ccccc2-c2ccccc2)nc2ccccc21 (compound 10 µM) | 0.08 | 1.59 | 0.81 |
| CCCN(CCc1cccs1)C1CCc2c(O)cccc2C1 (racemic) [rac-Rotigotine (Hydrochloride)] (compound 10 µM) | -0.62 | 0.67 | -0.11 |
| COc1cc2nc(N(C)CCCNC(=O)C3CCCO3)nc(N)c2cc1OC (stereo not given) [Alfuzosin] (compound 10 µM) | 0.81 | 0.71 | -0.19 |
| CN(C)C(=O)C(CCN1CCC(O)(c2ccc(Cl)cc2)CC1)(c1ccccc1)c1ccccc1 [Loperamide (hydrochloride)] (compound 10 µM) | -1.31 | -3.22 | -0.37 |
| CN(C)CC/C=C1/c2ccccc2COc2ccc(CC(=O)O)cc21 [Olopatadine (hydrochloride)] (compound 10 µM) | 0.01 | 0.08 | -0.35 |
| Cc1cc(O[C@@H](CCC(F)(F)F)c2ccc(C(=O)NCCC(=O)O)cc2)cc(C)c1-c1ccc(C(C)(C)C)cc1 [Adomeglivant] (compound 10 µM) | -4.72 | -7.2 | -6.79 |
| CCc1c(C(=O)NCCc2ccc(N3CCCCC3)cc2)[nH]c2ccc(Cl)cc12 (compound 10 µM) | -1.02 | -0.3 | 0.27 |
| CCc1cc2c(cc1CC)CC(NC[C@H](O)c1ccc(O)c3[nH]c(=O)ccc13)C2 [Indacaterol (maleate)] (compound 10 µM) | -0.81 | -1.41 | 0.92 |
